Measurements as given in PubChem BioAssay (EPA / NIEHS).
Activity calls are given as the source filed them. Rule for the calls: active = hit-call score of the fitted dose curve at least 0.9, where 1 is the maximum; inactive = score below 0.9.

Assay: BSK_hDFCGF_SRB: Viability Assessment in the BioMAP Diversity Plus: hDFCGF Assay (AID 2283061)
Settings: primary human foreskin fibroblasts
Description: BSK_hDFCGF is a cell-based, multiplexed-readout assay that uses foreskin fibroblast, a human skin primary cell, with measurements taken at 24 hours after chemical dosing in a 96-well plate.BSK_hDFCGF_SRB is an assay component measured in the BSK_hDFCGF assay. It measures 0.1% sulforhodamine related to cell death using Sulforhodamine staining technology.Data from the assay component BSK_hDFCGF_SRB was analyzed into 1 assay endpoint. This assay endpoint, BSK_hDFCGF_SRB, was analyzed with bidirectional fitting relative to DMSO as the negative control and baseline of activity. Using a type of viability reporter, gain or loss-of-signal activity can be used to understand changes in the signaling. Furthermore, this assay endpoint can be referred to as a primary readout, because this assay has produced multiple assay endpoints where this one serves a signaling function. To generalize the intended target to other relatable targets, this assay endpoint is annotated to the cell morphology intended target family, where the subfamily is cell conformation.
The levels of cell surface (or secreted, indicated by the prefix "s") biomarker endpoints were measured by ELISA. Overt cytotoxicity to cells in confluent adherent cultures (all systems other than the BT system) was assessed by measuring total protein levels using sulforhodamine B (SRB) staining in parallel cultures at the time of biomarker measurements, indicated as SRB endpoints. For proliferation assays for adherent cell types, individual cell types are cultured at sub-confluence and relative cell numbers quantified by SRB staining at time points optimized for each system (48 h: 3C and CASM3C systems; 72 h: BT and HDF3CGF systems; 96 h: SAg system). SRB was performed by staining cells with 0.1% SRB after fixation with 10% TCA and reading wells at 560 nm.Viability and proliferation of PBMC (T cells) was quantified by Alamar Blue reduction for the SAg and BT systems. For PBMC viability (referred to as PBMC Cytotoxicity within the assay endpoint names), cells were plated (75,000/well in a 96-well plate) and then chemical samples added for 1 h before addition of activators, SEB and TSST-1 (20 ng/mL final concentration each). Cells were incubated for 90 h. Then, Alamar Blue (20 uL/well) (Invitrogen, Cat DAL1100) was added for 6 h, and the plates were read with a fluorescence microplate reader at 546/580 nm (excitation/emission). For PBMC proliferation, cells were plated and activated as above but incubated for only 16 h prior to addition of Alamar Blue. Plates were read after 6 h.

| SMILES | outcome | AC50 |
| --- | --- | --- |
| Clc1cc(Cl)c(Cl)cc1Cl | inactive | – |
| COc1cc(C=O)ccc1O | inactive | – |
| CCCCCCCC=O | inactive | – |
| C[Si]1(C)O[Si](C)(C)O[Si](C)(C)O[Si](C)(C)O1 | inactive | – |
| CCCCCC(=O)O | inactive | – |
| Cc1cccc(C)c1O | inactive | – |
| CC(C)c1ccc(C(=O)N=C(N)N)cc1S(C)(=O)=O | inactive | – |
| C=CCc1ccc(O)c(OC)c1 | inactive | – |
| c1cc(-c2ccncc2)ccn1 | inactive | – |
| Cc1ccc(C)c(O)c1C | inactive | – |
| COc1ccc2c(c1)c(CC(=O)O)c(C)n2C(=O)c1ccc(Cl)cc1 | inactive | – |
| FC(F)(F)C(F)(F)C(F)(F)C(F)(F)C(F)(F)C(F)(F)CCI | inactive | – |
| COc1cc(-c2nc(NC(=O)c3cc4cc(C)cc(C)c4n3CC(=O)O)sc2CCC2CCCCC2)c(OC)cc1Cl | – | 0.771 µM (active) |
| NCCO | inactive | – |
| O=[N+]([O-])C(CO)(CO)CO | inactive | – |
| NS(=O)(=O)c1cc2c(cc1Cl)NCNS2(=O)=O | inactive | – |
| Cc1c(C(=O)O)c(O)cc2c1C(=O)c1c(O)c([C@@H]3O[C@H](CO)[C@@H](O)[C@H](O)[C@H]3O)c(O)c(O)c1C2=O | inactive | – |
| Cc1ccc(Cl)cc1 | inactive | – |
| CCCCCCCCCCCCCCCC | inactive | – |
| NC(=O)Cn1c(=O)cc(CCN2CCN(c3nccc4sccc34)CC2)c2ccc(F)cc21 | inactive | – |

| SMILES | outcome | AC50 |
| --- | --- | --- |
| O=c1[nH]cc(F)c(=O)[nH]1 | inactive | – |
| CCCCCCC(=O)OCC | inactive | – |
| CCCCN(CCCC)CCCC | inactive | – |
| Cc1nc(-c2ccc3c(c2)CCN(CCC2CCC(NC(=O)/C=C/c4ccc(F)cc4)CC2)CC3)no1 (stereo not given) | inactive | – |
| CC(CO)OC(C)CO (stereo not given) (tested in a mixture with another compound) | inactive | – |
| Nc1ccccc1N | inactive | – |
| CC=Cc1ccc(O)c(OC)c1 | inactive | – |
| Oc1ccc2ccccc2c1N=Nc1ccccc1 | inactive | – |
| Nc1nc(N)c2nc(CNc3ccc(C(=O)N[C@@H](CCC(=O)O)C(=O)O)cc3)cnc2n1 | inactive | – |
| COCCOCCOC | inactive | – |
| CC(=O)C(C)=CC1C(C)=CCCC1(C)C (stereo not given) | inactive | – |
| CCCCCCCCCCCCCO | – | 13.1 µM (active) |
| CC1(C)CC(N=C=O)CC(C)(CN=C=O)C1 (stereo not given) | inactive | – |
| CC(C)(C)c1cc(O)c(C(C)(C)C)cc1O | inactive | – |
| CN1CCN(Cc2cc(-c3ccc4[nH]c(=O)oc4c3)co2)[C@@H](c2ccc(F)cc2)C1 | – | 17.6 µM (active) |
| CCCc1cc(=O)[nH]c(=S)[nH]1 | inactive | – |
| O=C(O)Cc1ccccc1Nc1c(Cl)cccc1Cl | inactive | – |
| COC(=O)c1ccc(O)cc1 | inactive | – |
| C=CCOC(=O)c1ccccc1C(=O)OCC=C | inactive | – |
| CC(=O)Oc1ccccc1C(=O)O | inactive | – |
